Results reported in PubChem BioAssay (NCATS).
Results filed as inconclusive are left out. The source made the active and inactive calls. Calls come from the whole dose curve; as a rule, active = well fitted inhibition curve with a large enough effect; inconclusive = small, poorly fitted or top-dose-only effect; inactive = flat fitted curve, though single readings scatter.

Experiments:
CRL-7250 = normal cell line; assay: Cytotoxic Profiling of Annotated Libraries Using Quantitative High-Throughput Screening (AID 1296008); settings: Five cell lines viability, CellTiter-Glo ATP luminescence, 48-72 h; max response: stronger effect = lower value; for max response: % is set by controls: 0 for no effect and ±100 for the full control effect
Procedure, shortened: (§1)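 Cytotoxicity was measured as CellTiter-Glo ATP luminescence, read after 10 min at room temperature. Compound treatment of the cells lasted 48 or 72 hr at 37 degrees Celsius in a qHTS format.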

HaCat [1] = assay: as above; settings: Five cell lines viability, CellTiter-Glo ATP luminescence, 48-72 h; max response: stronger effect = lower value
Procedure, shortened: as §1

KB-3-1 = assay: as above; settings: Five cell lines viability, CellTiter-Glo ATP luminescence, 48-72 h; max response: stronger effect = lower value
Procedure, shortened: as §1

NIH3T3 = assay: as above; settings: Five cell lines viability, CellTiter-Glo ATP luminescence, 48-72 h; max response: stronger effect = lower value
Procedure, shortened: as §1

HACAT [2] = assay: qHTS assay to identify novel small-molecules to repurpose for Merkel cell carcinoma treatment (AID 1296009); settings: MCC and control cell lines, CellTiter-Glo viability, 72 h; at 44.8 µM (top of the series) unless noted
Procedure, shortened: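 After compound transfer in DMSO, plates were kept 72 hr at 37 degree celsius. Luminescent ATP signal from CellTiter-Glo served as viability measure, normalized against DMSO and no-cell controls.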

Measured: max response
Note: nearly all actives have a fitted effect of over 60% in size.

COc1cc(C(=O)NC(=S)Nc2cccc(NC(=O)c3ccccc3)c2)cc(OC)c1OC
inactive: CRL-7250 -13% | HaCat [1] | KB-3-1 6.94% | NIH3T3 4.46% | HACAT [2]

CCOc1ccc(CCNC(=O)c2cc3sc(Cl)cc3n2C)cc1OCC
inactive: CRL-7250 -5.08% | HaCat [1] | KB-3-1 -5.99% | NIH3T3 | HACAT [2]

O=S1(=O)CCN(Cc2cc(NCC3CCOCC3)c3[nH]c(-c4ccccc4)cc3c2)CC1
inactive: CRL-7250 -9.27% | HaCat [1] | KB-3-1 4.46% | NIH3T3 -21.1% | HACAT [2]

C=C1C(=O)O[C@@H]2[C@H]1CC[C@H](C)[C@]1(CCC(=O)O1)C2(C)O (stereo not given in full)
inactive: CRL-7250 -3% | HaCat [1] | KB-3-1 | NIH3T3 -19.6% | HACAT [2]

Cc1ccc(-c2ncc[nH]2)cc1NC(=O)c1ccc(OCc2ccccn2)cc1
inactive: CRL-7250 -5.69% | HaCat [1] | KB-3-1 -1.78% | NIH3T3 -1.84% | HACAT [2]

N[C@@H]1c2cccnc2[C@H](OC(=O)N2CCC(n3c(=O)[nH]c4ncccc43)CC2)CC[C@H]1c1cccc(F)c1F
inactive: CRL-7250 -0.901% | HaCat [1] | KB-3-1 4.19% | NIH3T3 | HACAT [2]

COc1ccc(S(=O)(=O)Nc2cc(Cl)cc(Cl)c2OC)cc1N1CCNCC1
inactive: CRL-7250 -0.811% | HaCat [1] | KB-3-1 -5.04% | NIH3T3 -3.81% | HACAT [2]

COc1ccncc1C(=O)NC(=O)Nc1ccc(-c2ccccc2)c(C(F)(F)F)c1
inactive: CRL-7250 | HaCat [1] | KB-3-1 -11.2% | NIH3T3 3.25% | HACAT [2]

COc1cc(F)c(C(C)C)cc1-c1ccc(C(F)(F)F)cc1CN1C(=O)OC(c2cc(C(F)(F)F)cc(C(F)(F)F)c2)C1C (stereo not given)
inactive: CRL-7250 3.77% | HaCat [1] | KB-3-1 | NIH3T3 | HACAT [2]

CC1OC2OC(=O)C3(C)CC4C5(CO5)C5=CC(=O)OC(C)(C)C5=CC(=O)C4(C)C(C1=O)C23 (stereo not given)
inactive: CRL-7250 -8.36% | HaCat [1] | KB-3-1 | NIH3T3 1.81% | HACAT [2] inactive [at 17.4 µM]

CCN(CC)C(=O)C(c1ccccc1)N1CCN(c2ccc(NC(=O)c3ccccc3-c3cccnc3)cc2F)CC1 (stereo not given)
inactive: CRL-7250 -1.45% | HaCat [1] | KB-3-1 | NIH3T3 | HACAT [2]

C=C1CC[C@@H](O)[C@]2(C)CC[C@H]3C(=C)C(=O)O[C@@H]3[C@@H]12
inactive: CRL-7250 -3.82% | HaCat [1] | KB-3-1 | NIH3T3 -16.6% | HACAT [2]

CC(=O)O[C@]1(C(C)=O)CC[C@H]2[C@@H]3CCC4=CC(=O)CCC4=C3[C@@H](c3ccc(N(C)C)cc3)C[C@@]21C
inactive: CRL-7250 | HaCat [1] | KB-3-1 -14.7% | NIH3T3 -1.52% | HACAT [2]

COC1C=C(C)C(O)(CO)C2(C)CCCC(C)(C)C12 (stereo not given)
inactive: CRL-7250 | HaCat [1] | KB-3-1 2.43% | NIH3T3 -0.263% | HACAT [2]

CN1CCC(c2cn(C)c3ccc(OS(=O)(=O)c4c(F)cccc4F)cc23)CC1
inactive: CRL-7250 | HaCat [1] | KB-3-1 -7.12% | NIH3T3 3.31% | HACAT [2]

COC1=CC(=O)C=C(C)C12Oc1c(Cl)c(OC)cc(OC)c1C2=O (stereo not given)
inactive: CRL-7250 0.695% | HaCat [1] | KB-3-1 | NIH3T3 -3.2% | HACAT [2]

C=C1C(=O)OC2CC(C)C(CCC(C)O)=CCC12 (stereo not given)
inactive: CRL-7250 -9.97% | HaCat [1] | KB-3-1 | NIH3T3 -1.15% | HACAT [2]

C=C(C)[C@@H]1CC[C@]2(C(=O)O)CC[C@]3(C(=O)O)[C@H](CCC4[C@@]5(C)CCC(=O)C(C)(C)C5CC[C@]43C)C12 (stereo not given in full)
inactive: CRL-7250 -13.3% | HaCat [1] | KB-3-1 4.42% | NIH3T3 -2.4% | HACAT [2] inactive [at 17.4 µM]

COC(=O)c1ccnc(-c2cc(C(=O)Nc3ccc(C4(N)CC4)cc3)ccn2)c1
inactive: CRL-7250 -5.77% | HaCat [1] | KB-3-1 -6.68% | NIH3T3 -5.19% | HACAT [2]

CN(C)c1ccc(NC(=O)NS(=O)(=O)c2ccc(Cl)cc2)cc1
inactive: CRL-7250 -11.7% | HaCat [1] | KB-3-1 | NIH3T3 -5.53% | HACAT [2]

Cc1cc(C)c(-n2cc(C)c3c(Cl)nc(C)nc32)c(C)c1
inactive: CRL-7250 -11.1% | HaCat [1] | KB-3-1 -3.82% | NIH3T3 -6% | HACAT [2]

CC(=O)O[C@@H]1C[C@@]2(C)C(CC[C@]3(C)C2CC=C2C4CC(C)(C)CC[C@]4(C(=O)O)CC[C@]23C)C(C)(C)[C@H]1O (stereo not given in full)
inactive: CRL-7250 3.23% | HaCat [1] | KB-3-1 -16.7% | NIH3T3 -4.52% | HACAT [2] inactive [at 17.4 µM]
